Assay results reported in ChEMBL document CHEMBL1961873, “Compounds: GSK PKIS; Assays: Nanosyn kinase panel” (2012).

Key:
[1] = target: Tyrosine-protein kinase Fyn (Homo sapiens) (UniProt P06241); conditions: at 1 µM
[2] = target: Tyrosine-protein kinase HCK (Homo sapiens) (UniProt P08631); conditions: at 0.1 µM
[3] = target: Tyrosine-protein kinase HCK (Homo sapiens) (UniProt P08631); conditions: at 1 µM
[4] = target: Insulin-like growth factor 1 receptor (Homo sapiens) (UniProt P08069); conditions: at 0.1 µM
[5] = target: Insulin-like growth factor 1 receptor (Homo sapiens) (UniProt P08069); conditions: at 1 µM
[6] = target: Insulin receptor (Homo sapiens) (UniProt P06213); conditions: at 0.1 µM
[7] = target: Insulin receptor (Homo sapiens) (UniProt P06213); conditions: at 1 µM
[8] = target: Insulin receptor-related protein (Homo sapiens) (UniProt P14616); conditions: at 0.1 µM
[9] = target: Insulin receptor-related protein (Homo sapiens) (UniProt P14616); conditions: at 1 µM
[10] = target: T1, Tyrosine-protein kinase ITK/TSK (Homo sapiens) (UniProt Q08881); conditions: at 0.1 µM
T1 sequence (whole entry): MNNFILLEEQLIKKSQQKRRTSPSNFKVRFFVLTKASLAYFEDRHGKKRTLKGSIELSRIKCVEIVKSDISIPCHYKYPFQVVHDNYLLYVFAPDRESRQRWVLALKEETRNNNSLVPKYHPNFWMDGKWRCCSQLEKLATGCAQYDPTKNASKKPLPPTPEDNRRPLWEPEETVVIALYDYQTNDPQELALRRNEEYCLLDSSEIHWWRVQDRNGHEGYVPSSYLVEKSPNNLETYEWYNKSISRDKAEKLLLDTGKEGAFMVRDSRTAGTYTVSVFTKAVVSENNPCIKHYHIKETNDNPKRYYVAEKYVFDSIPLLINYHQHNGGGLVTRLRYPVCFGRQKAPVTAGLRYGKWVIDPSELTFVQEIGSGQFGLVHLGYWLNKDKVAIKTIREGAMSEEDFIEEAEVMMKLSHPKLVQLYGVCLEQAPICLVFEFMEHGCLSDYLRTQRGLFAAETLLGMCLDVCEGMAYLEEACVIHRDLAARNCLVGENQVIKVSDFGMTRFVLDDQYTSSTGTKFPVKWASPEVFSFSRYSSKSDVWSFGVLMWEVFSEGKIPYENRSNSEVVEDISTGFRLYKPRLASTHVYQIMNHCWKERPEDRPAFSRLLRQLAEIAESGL

[11] = target: T1, Tyrosine-protein kinase ITK/TSK (Homo sapiens); conditions: at 1 µM
[12] = target: Tyrosine-protein kinase JAK1 (Homo sapiens) (UniProt P23458); conditions: at 0.1 µM
[13] = target: Tyrosine-protein kinase JAK1 (Homo sapiens) (UniProt P23458); conditions: at 1 µM
[14] = target: Tyrosine-protein kinase JAK2 (Homo sapiens) (UniProt O60674); conditions: at 0.1 µM
[15] = target: Tyrosine-protein kinase JAK2 (Homo sapiens) (UniProt O60674); conditions: at 1 µM
[16] = target: T2, Tyrosine-protein kinase JAK3 (Homo sapiens) (UniProt P52333); conditions: at 0.1 µM
T2 sequence (whole entry): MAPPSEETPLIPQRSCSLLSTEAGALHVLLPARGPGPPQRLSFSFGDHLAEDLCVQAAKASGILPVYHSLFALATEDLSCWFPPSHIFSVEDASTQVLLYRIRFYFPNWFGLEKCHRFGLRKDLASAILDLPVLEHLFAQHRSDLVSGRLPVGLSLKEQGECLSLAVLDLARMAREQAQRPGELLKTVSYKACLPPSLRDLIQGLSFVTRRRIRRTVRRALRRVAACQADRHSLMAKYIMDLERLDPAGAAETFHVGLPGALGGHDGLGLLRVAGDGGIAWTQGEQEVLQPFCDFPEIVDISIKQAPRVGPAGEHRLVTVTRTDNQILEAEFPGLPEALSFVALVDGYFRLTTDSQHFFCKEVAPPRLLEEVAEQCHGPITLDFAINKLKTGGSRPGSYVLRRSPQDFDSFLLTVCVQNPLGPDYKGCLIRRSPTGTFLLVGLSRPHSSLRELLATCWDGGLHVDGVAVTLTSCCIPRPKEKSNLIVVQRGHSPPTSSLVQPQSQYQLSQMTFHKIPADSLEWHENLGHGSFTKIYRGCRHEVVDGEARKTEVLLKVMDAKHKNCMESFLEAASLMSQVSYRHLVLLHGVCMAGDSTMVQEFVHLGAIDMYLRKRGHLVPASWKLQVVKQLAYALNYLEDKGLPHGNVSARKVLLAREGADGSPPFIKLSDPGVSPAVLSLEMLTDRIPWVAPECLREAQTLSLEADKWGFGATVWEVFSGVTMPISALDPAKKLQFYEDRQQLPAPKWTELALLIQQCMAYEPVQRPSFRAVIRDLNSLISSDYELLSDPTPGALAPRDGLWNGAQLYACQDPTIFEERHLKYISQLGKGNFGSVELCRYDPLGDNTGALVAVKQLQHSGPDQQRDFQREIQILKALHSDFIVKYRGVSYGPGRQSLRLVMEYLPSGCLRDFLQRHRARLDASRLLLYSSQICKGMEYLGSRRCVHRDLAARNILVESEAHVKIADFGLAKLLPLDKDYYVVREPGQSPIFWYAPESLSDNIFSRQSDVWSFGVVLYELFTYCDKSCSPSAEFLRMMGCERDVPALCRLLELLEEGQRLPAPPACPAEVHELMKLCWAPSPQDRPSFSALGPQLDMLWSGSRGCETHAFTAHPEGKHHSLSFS

[17] = target: T2, Tyrosine-protein kinase JAK3 (Homo sapiens); conditions: at 1 µM
[18] = target: Vascular endothelial growth factor receptor 2 (Homo sapiens) (UniProt P35968); conditions: at 0.1 µM
[19] = target: Vascular endothelial growth factor receptor 2 (Homo sapiens) (UniProt P35968); conditions: at 1 µM
[20] = target: Mast/stem cell growth factor receptor Kit (Homo sapiens) (UniProt P10721); conditions: at 0.1 µM;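 also: values are mean inhibition of KIT, from the GSK PKIS dataset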
Mast/stem cell growth factor receptor Kit (Homo sapiens), sequence (P10721 whole entry): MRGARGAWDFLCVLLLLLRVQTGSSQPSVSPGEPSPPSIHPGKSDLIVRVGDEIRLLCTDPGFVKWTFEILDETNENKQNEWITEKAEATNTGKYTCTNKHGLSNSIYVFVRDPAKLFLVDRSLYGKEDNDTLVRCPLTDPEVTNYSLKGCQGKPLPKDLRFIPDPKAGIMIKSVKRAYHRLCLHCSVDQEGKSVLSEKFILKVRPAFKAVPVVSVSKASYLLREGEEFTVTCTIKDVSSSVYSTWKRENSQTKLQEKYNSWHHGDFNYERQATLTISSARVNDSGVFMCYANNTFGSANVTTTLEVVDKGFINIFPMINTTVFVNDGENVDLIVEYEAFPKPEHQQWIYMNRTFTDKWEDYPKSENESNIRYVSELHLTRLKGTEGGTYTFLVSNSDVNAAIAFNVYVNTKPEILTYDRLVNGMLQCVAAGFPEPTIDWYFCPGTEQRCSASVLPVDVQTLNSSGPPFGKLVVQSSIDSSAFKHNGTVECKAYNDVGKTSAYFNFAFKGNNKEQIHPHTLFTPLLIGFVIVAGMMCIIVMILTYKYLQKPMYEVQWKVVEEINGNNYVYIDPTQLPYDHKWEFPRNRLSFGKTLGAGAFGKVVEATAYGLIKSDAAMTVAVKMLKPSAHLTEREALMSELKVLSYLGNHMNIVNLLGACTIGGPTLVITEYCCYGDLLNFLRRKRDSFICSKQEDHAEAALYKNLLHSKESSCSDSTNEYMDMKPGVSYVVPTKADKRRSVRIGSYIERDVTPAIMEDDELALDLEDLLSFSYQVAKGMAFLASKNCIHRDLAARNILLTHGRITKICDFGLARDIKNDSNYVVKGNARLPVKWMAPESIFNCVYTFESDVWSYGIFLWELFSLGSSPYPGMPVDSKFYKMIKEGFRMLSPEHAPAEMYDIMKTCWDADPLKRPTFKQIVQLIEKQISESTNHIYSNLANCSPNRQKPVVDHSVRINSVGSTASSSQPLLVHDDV

Insulin-like growth factor 1 receptor (Homo sapiens), sequence (P08069 31-736 limits assumed): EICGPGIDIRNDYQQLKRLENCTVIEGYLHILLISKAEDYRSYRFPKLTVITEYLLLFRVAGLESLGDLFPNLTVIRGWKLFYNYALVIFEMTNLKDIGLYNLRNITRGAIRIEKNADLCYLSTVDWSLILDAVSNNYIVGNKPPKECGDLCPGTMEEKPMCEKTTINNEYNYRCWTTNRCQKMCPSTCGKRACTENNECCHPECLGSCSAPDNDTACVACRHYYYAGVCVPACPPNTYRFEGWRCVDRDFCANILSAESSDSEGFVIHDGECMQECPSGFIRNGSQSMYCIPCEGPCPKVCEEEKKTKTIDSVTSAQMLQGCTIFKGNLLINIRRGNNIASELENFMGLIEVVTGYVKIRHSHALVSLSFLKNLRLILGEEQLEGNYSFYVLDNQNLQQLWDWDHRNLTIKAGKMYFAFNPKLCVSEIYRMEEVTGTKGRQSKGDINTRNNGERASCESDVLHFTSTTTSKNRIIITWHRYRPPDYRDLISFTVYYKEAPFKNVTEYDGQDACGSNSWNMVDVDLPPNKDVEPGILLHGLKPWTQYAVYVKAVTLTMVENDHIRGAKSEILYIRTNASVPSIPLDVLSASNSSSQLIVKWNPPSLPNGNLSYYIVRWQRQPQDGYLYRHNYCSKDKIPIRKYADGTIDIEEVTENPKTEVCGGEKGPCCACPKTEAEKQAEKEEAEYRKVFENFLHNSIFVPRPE
Insulin-like growth factor 1 receptor (Homo sapiens), sequence (P08069 741-1367 limits assumed): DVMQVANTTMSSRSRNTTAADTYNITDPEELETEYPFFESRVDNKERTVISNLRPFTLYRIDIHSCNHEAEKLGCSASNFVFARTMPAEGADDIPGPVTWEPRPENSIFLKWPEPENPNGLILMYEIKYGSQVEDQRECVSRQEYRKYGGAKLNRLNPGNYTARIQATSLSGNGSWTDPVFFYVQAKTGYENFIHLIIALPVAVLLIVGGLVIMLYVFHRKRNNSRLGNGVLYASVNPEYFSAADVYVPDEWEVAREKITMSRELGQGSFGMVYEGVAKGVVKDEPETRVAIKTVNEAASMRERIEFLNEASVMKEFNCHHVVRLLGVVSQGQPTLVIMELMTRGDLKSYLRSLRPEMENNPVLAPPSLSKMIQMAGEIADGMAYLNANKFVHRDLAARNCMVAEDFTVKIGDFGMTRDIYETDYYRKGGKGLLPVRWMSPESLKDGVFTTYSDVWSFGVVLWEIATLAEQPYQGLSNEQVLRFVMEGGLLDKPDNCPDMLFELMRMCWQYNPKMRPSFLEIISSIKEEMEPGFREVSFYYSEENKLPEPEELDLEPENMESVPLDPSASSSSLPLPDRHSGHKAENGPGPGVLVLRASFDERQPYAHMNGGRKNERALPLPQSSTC
Insulin receptor-related protein (Homo sapiens), sequence (P14616 27-742 limits assumed): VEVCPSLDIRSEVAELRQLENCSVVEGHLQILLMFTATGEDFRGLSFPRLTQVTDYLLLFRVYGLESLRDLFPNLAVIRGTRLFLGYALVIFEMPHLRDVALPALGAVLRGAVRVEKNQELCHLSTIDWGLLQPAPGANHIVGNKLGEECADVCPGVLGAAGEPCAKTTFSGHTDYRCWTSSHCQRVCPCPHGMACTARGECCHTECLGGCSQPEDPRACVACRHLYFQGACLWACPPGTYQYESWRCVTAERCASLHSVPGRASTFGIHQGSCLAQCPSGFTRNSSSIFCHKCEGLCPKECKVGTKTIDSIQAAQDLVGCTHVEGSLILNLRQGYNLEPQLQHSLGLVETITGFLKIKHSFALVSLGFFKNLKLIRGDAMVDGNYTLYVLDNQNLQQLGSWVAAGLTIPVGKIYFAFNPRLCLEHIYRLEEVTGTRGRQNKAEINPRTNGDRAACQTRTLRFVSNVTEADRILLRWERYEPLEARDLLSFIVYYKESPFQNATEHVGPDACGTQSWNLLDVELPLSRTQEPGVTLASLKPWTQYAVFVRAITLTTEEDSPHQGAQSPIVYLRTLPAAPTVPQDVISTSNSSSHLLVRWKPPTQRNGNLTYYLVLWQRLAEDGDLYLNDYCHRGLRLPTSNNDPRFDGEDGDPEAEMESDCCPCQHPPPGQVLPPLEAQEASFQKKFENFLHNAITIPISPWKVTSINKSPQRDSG
Insulin receptor-related protein (Homo sapiens), sequence (P14616 747-1297 limits assumed): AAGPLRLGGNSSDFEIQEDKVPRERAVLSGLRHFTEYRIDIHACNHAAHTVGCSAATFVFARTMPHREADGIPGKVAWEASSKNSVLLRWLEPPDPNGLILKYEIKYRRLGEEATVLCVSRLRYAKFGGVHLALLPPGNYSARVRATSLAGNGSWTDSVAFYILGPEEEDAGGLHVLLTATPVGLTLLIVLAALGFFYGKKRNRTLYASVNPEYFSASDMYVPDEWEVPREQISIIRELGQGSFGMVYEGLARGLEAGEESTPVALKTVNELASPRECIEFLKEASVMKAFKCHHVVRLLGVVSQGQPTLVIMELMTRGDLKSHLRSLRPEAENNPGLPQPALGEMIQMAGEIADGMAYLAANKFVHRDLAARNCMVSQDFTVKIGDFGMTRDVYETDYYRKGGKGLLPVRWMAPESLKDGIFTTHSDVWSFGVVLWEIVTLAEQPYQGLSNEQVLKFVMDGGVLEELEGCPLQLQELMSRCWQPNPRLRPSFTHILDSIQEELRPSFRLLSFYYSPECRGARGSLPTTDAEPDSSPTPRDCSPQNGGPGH
Tyrosine-protein kinase Fyn (Homo sapiens), sequence (P06241 2-537 limits assumed): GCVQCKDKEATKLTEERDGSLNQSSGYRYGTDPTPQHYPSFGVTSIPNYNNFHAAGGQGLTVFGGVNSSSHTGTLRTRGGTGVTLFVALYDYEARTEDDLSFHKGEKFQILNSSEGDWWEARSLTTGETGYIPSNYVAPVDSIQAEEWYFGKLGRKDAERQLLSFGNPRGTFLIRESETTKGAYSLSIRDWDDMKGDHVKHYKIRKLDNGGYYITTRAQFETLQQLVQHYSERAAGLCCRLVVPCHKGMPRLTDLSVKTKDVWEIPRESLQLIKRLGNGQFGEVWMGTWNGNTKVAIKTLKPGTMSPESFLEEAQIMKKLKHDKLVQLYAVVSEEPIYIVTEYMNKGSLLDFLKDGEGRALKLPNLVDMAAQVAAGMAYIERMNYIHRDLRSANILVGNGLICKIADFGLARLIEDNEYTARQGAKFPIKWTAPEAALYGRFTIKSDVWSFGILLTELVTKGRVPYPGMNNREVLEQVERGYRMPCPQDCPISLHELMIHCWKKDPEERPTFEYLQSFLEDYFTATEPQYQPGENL
Tyrosine-protein kinase HCK (Homo sapiens), sequence (P08631 2-526 limits assumed): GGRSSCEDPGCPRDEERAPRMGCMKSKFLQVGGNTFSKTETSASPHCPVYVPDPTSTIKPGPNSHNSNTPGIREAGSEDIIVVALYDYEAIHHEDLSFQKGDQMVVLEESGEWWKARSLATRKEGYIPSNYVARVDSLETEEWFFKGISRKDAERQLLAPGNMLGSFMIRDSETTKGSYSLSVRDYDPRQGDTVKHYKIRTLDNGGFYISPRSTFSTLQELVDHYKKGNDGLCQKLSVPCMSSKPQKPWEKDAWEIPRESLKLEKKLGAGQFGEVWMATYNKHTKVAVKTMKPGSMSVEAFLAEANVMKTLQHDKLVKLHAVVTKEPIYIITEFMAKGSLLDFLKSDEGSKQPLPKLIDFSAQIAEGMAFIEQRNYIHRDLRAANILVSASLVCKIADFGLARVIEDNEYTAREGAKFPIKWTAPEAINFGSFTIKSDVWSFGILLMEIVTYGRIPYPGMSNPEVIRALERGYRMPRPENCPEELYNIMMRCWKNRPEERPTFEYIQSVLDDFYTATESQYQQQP

SMILES | inhibition [1] [%] | inhibition [2] [%] | inhibition [3] [%] | inhibition [4] [%] | inhibition [5] [%] | inhibition [6] [%] | inhibition [7] [%] | inhibition [8] [%] | inhibition [9] [%] | inhibition [10] [%] | inhibition [11] [%] | inhibition [12] [%] | inhibition [13] [%] | inhibition [14] [%] | inhibition [15] [%] | inhibition [16] [%] | inhibition [17] [%] | inhibition [18] [%] | inhibition [19] [%] | inhibition [20] [%]
O=C1Nc2ccccc2/C1=C/Nc1ccc2[nH]c(=O)[nH]c2c1 | 10.9 | 7.89 | 21.5 | 7.08 | 24.8 | 8.02 | 32.4 | 3.85 | 6.41 | 1.78 | 5.35 | 3.96 | 20.8 | 1.12 | 1.93 | -1.44 | 8.66 | 13.7 | 48.1 | 
COc1cccc(-n2nc(C)c3c(N/N=C(\C)c4ccncc4)ncnc32)c1 | 4.54 | 1.01 | 3.38 | -0.28 | 0.73 | 2.42 | 0.25 | -2 | -2.33 | 0.43 | -0.01 | 0.91 | 4.07 | -0.64 | 1.79 | -1.14 | 0.38 | 1.62 | 4.01 | 1.56
Cc1ccc2c(-c3ccnc(Nc4cccc(C(F)(F)F)c4)n3)c(-c3ccccc3)nn2n1 | 61 | 11.3 | 45.1 | 2.54 | 4.76 | 8.09 | 24.8 | 2.33 | 6.16 | 1.33 | 1.69 | 6.27 | 4.74 | 1.01 | 2.03 | -1.71 | -2.26 | 17.7 | 69.3 | 9.72
CN(c1ccc(NC(=O)Nc2ccc(OC(F)(F)F)cc2)cc1)c1ccnc(Nc2cccc(S(N)(=O)=O)c2)n1 | 53.5 | 25.2 | 77.3 | -1.04 | 0.46 | 1.9 | 2.39 | 0.67 | 3.26 | 10.6 | 67.3 | 2.28 | 12.8 | 0.3 | 1.31 | -2.38 | -1.69 | 78.8 | 99.6 | 37.5
COc1cccc(-n2ncc3c(N/N=C/c4ccc(S(C)(=O)=O)cc4)ncnc32)c1 | 69.8 | 17 | 55.7 | -6.32 | -5.27 | 2.59 | 1.06 | 0.2 | 0.63 | -2.33 | 0.29 | 1.39 | 6.92 | 1.22 | 11.5 | -4.07 | 5.53 | 31.4 | 66.4 | 16
Cc1cc(O)cc(C)c1/C=C/c1cncc(C(=O)N(C)C)c1 | 4.2 | 4.54 | 10.8 | 2.54 | 5.15 | 2.68 | 0.32 | 2.71 | 1 | 1.43 | 1.94 | 4.52 | 5.42 | 1.7 | 3.22 | -0.76 | 1.31 | 7.06 | 12.3 | 4.12
Cc1nc(-c2ccccc2)n2nc(NCCCN3CCOCC3)ncc12 | 4.98 | 3.98 | 4.67 | 3.15 | 1.6 | 0.32 | 2.69 | -0.73 | 1.44 | 0.99 | 1.89 | 3.7 | 4.63 | 0.5 | 1.89 | -2.38 | 0.04 | 2.59 | 5.25 | 3.52
CCn1c(-c2nonc2N)nc2c(C#CC(C)(C)O)nc(OCCNC)cc21 | 4.65 | 5.42 | 8.69 | 5.39 | 3.53 | 6.39 | 5.58 | 0.83 | 1.9 | 0.63 | 0.12 | 1.27 | 2.83 | 2.5 | 3.3 | -2.54 | -0.89 | 16.2 | 64.8 | 4.99
NS(=O)(=O)c1ccc(Nc2cc(-c3cccc(O)c3)n[nH]2)cc1 | 2.45 | 5.06 | 11.7 | 5.98 | 5.23 | 3.33 | 3.4 | 6.28 | 2.76 | 2.78 | 4.07 | 4.66 | 7.23 | 1.41 | 1.95 | -1.44 | 1.25 | 9.9 | 19.2 | 33.2
NC(=O)c1sc(-n2cnc3ccccc32)cc1OCc1ccccc1Br | 6.19 | 4.21 | 7.03 | 1.53 | 3.04 | 3.07 | 5.25 | 1.82 | 3.4 | 1.35 | 2.17 | 4.07 | 3.98 | 1.97 | 2.84 | -2.53 | 0.23 | 0.79 | 13.6 | 5.61
CS(=O)(=O)Nc1cccc(-c2ccc3c(NC(=O)C4CC4)n[nH]c3c2)c1 | 3.25 | 3.53 | 3.03 | 1.3 | -1.63 | 2.96 | 4.14 | -0.36 | -1.26 | 0.53 | 1.71 | 0.09 | 0.48 | 0.43 | 1.32 | -0.13 | 2.96 | 1.1 | 7.91 | -1.41
NS(=O)(=O)c1ccc(-c2cc3ccncc3cc2OCc2ccccc2)cc1 | 3.52 | 4.9 | 6.46 | 1.47 | 2.17 | 4.34 | 5.38 | 2.36 | 2.61 | 0.77 | 0.35 | 3.02 | 10 | 1.43 | 3.23 | -0.75 | -1.27 | 4.82 | 8.11 | 4.01
COc1cc(/C=N/Nc2ncnc3c2cnn3C(C)C)ccc1O | 40.2 | 7.16 | 32.6 | 9.1 | 7.79 | 2.75 | 2.59 | -1.25 | 2.79 | 1.18 | 5 | 2.44 | 14.2 | 0.62 | 0.55 | 0.75 | 3.25 | 4.03 | 19.8 | 8.94
